Inconclusive results are not listed. Active and inactive are the calls of the source. The calls were made as follows: active = hit-call score of the fitted dose curve at least 0.9, where 1 is the maximum; inconclusive = response in the unintended direction; inactive = score below 0.9.
Target: Estrogen receptor (Homo sapiens) (UniProt P03372)
Assay: CCTE_Deisenroth_AIME_384WELL_LUC_Active: CCTE's 384-well Estrogen Receptor Transactivation Assay with AIME metabolic competence (ERTA luciferase; metabolism positive), Deisenroth Lab (AID 2284030)
Experimental: CCTE_Deisenroth_AIME_384WELL (AIME metabolism assay) is a cell-based, single-readout assay that uses VM7Luc4E2, a human mammary gland/breast cell line, with measurements taken at 24 hour after chemical dosing in a 384-well plate.CCTE_Deisenroth_AIME_384WELL_LUC_Active is one of four assay components measured or calculated from the CCTE_Deisenroth_AIME_384WELL assay. It is designed to make measurements of luciferase induction, a form of inducible reporter, as detected with bioluminescence signals by luciferase-coupled ATP quantitation technology.CCTE_Deisenroth_AIME_384WELL_LUC_Active is a component of the CCTE_Deisenroth_AIME_384WELL assay that measures the effect of retroftting the VM7Luc ERTA assay with the Alginate Immobolization of Metabolic Enzymes (AIME) metabolism method. AIME is optimized to impart phase I hepatic metabolism using phenobarbital/beta-naphthoflavone induced hepatic S9 from male Sprague Dawley rats. Parent chemicals are incubated for 2 hours in the AIME assay prior to transfer to the VM7Luc ERTA assay plate. […] This endpoint evaluates reporter induction in metabolism positive mode. Using a type of inducible reporter in VM7Luc cells, gain-of-signal activity can be used to understand changes in the reporter gene as they relate to xenobiotic metabolism and the gene ESR1. This assay endpoint, CCTE_Deisenroth_AIME_384WELL_LUC_Active, was analyzed in the positive analysis fitting direction relative to 17beta-estradiol as the positive control in the ERTA assay. To generalize the intended target to other relatable targets, this assay endpoint is annotated to the nuclear receptor intended target family, where the subfamily is steroidal.
The AIME procedure consists of a preparative "pre-stamping" step using a barium chloride/poly-L-lysine (PLL) solution followed by "stamping" the lid in alginate-hepatic S9 (metabolism positive) or alginate-water (metabolism negative) to form microspheres. Once stamping is completed, the AIME lids are placed in duplicate microplates (metabolism positive or negative) containing chemical solutions and incubated for two hours to facilitate metabolic reactions. The conditioned medium, containing parent chemical or metabolites, is then transferred to the cell-based VM7Luc Estrogen Receptor Transactivation Assay (ERTA) for 24 hours. A typical experimental design tests a 10-point concentration series (0.002 - 200 uM) for 8 compounds (96-well format)1 or 32 compounds (384-well format)2 in single technical replicate. AIME assay controls include trans-stilbene (bioactivated control) and ethylparaben (bioinactivated control). ERTA assay plate controls include 17-beta estradiol (positive control) and DMSO (solvent control). Experiments typically comprise a minimum of four experimental replicates (n=4).

Chain of Estrogen receptor (Homo sapiens) (P03372 whole entry, looked up): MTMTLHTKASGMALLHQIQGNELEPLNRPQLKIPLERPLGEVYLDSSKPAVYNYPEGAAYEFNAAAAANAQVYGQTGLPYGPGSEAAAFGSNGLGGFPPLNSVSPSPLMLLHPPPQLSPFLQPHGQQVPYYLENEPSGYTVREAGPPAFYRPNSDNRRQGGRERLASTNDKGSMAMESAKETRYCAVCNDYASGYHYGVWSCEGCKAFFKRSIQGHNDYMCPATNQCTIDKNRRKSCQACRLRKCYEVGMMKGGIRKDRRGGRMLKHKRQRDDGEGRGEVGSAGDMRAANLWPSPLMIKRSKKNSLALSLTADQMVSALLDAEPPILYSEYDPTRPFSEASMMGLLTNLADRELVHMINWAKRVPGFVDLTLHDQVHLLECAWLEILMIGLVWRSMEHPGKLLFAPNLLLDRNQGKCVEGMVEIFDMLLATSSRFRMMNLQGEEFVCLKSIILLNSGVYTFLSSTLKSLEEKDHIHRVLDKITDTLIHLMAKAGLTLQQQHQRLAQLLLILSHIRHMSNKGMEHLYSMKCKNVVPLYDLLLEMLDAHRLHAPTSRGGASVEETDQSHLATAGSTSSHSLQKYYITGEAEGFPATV

Compound	outcome	AC50
CC(=O)Oc1ccccc1C(=O)O	inactive	
CC1(C)CC(N=C=O)CC(C)(CN=C=O)C1 (centres undefined)	inactive	
CCNc1cccc(C)c1	inactive	
COc1ccc(C)cc1N	inactive	
CNCc1cc(F)ccc1Oc1ccc(Cl)c(Cl)c1	inactive	
Cc1ccc(C(C)C)c(O)c1	inactive	
CCCCCCCCCCCCCCCCCC(=O)O	inactive	
Cc1cccc(C)c1O	inactive	
CCCCCCCC=O		27.9 µM (active)
Cc1ccc(N(C)C)cc1	inactive	
Cc1cccc([N+](=O)[O-])c1C	inactive	
Clc1cc(Cl)c(Cl)cc1Cl	inactive	
CCCc1cc(=O)[nH]c(=S)[nH]1	inactive	
Cc1ccc(C)c(O)c1C	inactive	
CCCCCCCCCCO	inactive	
Nc1ccc2c(c1)C(=O)c1ccccc1C2=O		72.1 µM (active)
CCOc1ccc2c(c1)C(C)=CC(C)(C)N2		34.5 µM (active)

Compound	outcome	AC50
COc1cc(C=O)ccc1O	inactive	
CCCCCC(=O)O	inactive	
CCCCOC(=O)CCCCCCCCC(=O)OCCCC	inactive	
O=c1c(O)c(-c2ccc(O)c(O)c2)oc2cc(O)cc(O)c12		21.2 µM (active)
CCCCCCC(=O)OCC	inactive	
C=CCc1ccc(O)c(OC)c1	inactive	
CC1=C(/C=C/C(C)=C/C=C/C(C)=C/CO)C(C)(C)CCC1	inactive	
Cc1cc(=O)[nH]c(=S)[nH]1	inactive	
O=c1[nH]cc(F)c(=O)[nH]1	inactive	
NCCO	inactive	
C[C@]12C=CC(=O)C=C1CC[C@@H]1[C@@H]2C(=O)C[C@@]2(C)[C@H]1CC[C@]2(O)C(=O)CO	inactive	
COCCOCCOC	inactive	
CNC(=O)[C@H]1O[C@@H](n2cnc3c(NCc4cc(Cl)ccc4OCc4cc(C)no4)ncnc32)[C@H](O)[C@@H]1N	inactive	
CC1(C)NC(=O)NC1=O	inactive	
Cc1ccc2ncccc2c1	inactive	
CN1CCCC1=O	inactive	
C[Si]1(C)O[Si](C)(C)O[Si](C)(C)O[Si](C)(C)O1	inactive	
